According to the supplement of paper PMC11732987, “Enantioselective OTUD7B fragment discovery through chemoproteomics screening and high-throughput optimisation” (Communications Chemistry, 2025):

How the values were obtained:
Assay in all cases: log2 ratio of Biotin-Ahx-Ub-VS probe labelling (fragment/DMSO); higher = less target engagement (more negative = stronger competition), active = hit call of the paper (q ≤ 0.05, log2 ratio ≤ -1)
Conditions in all cases: compound concentration: 200 uM; treatment time: 3 h
[1] = biological target: T1, USP19 (UniProt O94966)
T1 sequence (whole entry): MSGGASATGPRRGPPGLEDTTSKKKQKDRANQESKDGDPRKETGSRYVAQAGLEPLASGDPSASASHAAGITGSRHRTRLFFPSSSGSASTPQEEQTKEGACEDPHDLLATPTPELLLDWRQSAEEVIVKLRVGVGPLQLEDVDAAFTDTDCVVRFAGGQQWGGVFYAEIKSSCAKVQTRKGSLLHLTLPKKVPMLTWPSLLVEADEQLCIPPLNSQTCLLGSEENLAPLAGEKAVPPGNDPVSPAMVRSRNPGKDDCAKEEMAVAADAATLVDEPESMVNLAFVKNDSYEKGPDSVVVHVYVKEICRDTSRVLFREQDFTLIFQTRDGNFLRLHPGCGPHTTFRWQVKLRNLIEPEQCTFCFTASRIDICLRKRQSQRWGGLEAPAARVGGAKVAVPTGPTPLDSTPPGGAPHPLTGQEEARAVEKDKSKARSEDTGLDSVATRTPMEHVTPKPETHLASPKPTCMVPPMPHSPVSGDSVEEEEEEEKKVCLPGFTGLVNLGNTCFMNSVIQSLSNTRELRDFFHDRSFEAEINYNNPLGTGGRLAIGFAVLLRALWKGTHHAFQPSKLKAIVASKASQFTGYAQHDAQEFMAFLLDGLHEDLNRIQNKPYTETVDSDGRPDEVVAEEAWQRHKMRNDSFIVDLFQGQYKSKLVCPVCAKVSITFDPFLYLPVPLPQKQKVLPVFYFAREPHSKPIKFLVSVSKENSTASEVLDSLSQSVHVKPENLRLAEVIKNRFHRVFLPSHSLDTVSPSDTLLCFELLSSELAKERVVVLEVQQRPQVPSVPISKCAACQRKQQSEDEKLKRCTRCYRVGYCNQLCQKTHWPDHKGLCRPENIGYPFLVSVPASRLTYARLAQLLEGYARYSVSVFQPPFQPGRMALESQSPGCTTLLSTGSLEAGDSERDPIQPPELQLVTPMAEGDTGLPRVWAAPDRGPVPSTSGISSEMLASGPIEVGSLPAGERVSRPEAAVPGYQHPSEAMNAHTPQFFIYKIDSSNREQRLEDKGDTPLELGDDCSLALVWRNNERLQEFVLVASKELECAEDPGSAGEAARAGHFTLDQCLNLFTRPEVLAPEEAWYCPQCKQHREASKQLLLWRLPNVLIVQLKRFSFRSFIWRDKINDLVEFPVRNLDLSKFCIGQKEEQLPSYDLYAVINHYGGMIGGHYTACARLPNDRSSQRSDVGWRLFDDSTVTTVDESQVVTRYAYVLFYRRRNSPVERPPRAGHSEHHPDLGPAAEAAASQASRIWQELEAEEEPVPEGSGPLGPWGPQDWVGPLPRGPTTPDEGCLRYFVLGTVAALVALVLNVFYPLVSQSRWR
In short: (§1)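 The table lists average log2 ratios of fragment over vehicle, from an unpaired t-test on global-median-normalised Spectronaut label-free quantities. Proteins with ≥2 unique peptides were used. Samples were HEK293T lysate (495 µg) treated in triplicate with fragment at 200 µM or vehicle for 3 h, then with Biotin-Ahx-Ub-VS (0.5 µM final) for 1 h, with labelled DUBs NeutrAvidin-enriched and run by diaPASEF LC-MS/MS.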

[2] = biological target: T2, USP22 (UniProt Q9UPT9)
T2 sequence (whole entry): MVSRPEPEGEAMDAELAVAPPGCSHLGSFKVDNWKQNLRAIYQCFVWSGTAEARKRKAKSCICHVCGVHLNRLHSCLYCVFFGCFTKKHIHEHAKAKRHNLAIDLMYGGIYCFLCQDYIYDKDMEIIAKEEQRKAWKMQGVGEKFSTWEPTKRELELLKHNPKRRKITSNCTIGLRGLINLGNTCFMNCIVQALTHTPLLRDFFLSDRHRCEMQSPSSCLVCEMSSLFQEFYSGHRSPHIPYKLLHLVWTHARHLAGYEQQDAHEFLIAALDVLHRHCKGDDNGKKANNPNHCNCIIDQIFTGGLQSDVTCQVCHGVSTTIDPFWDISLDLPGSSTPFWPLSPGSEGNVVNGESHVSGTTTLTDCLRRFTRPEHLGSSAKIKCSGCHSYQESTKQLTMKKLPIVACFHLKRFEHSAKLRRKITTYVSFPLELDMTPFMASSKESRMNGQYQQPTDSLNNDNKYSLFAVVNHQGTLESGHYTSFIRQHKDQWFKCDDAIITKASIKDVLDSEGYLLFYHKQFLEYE
In short: as §1

[3] = biological target: USP24 (UniProt Q9UPU5)
Sequence of USP24 (Q9UPU5 whole entry): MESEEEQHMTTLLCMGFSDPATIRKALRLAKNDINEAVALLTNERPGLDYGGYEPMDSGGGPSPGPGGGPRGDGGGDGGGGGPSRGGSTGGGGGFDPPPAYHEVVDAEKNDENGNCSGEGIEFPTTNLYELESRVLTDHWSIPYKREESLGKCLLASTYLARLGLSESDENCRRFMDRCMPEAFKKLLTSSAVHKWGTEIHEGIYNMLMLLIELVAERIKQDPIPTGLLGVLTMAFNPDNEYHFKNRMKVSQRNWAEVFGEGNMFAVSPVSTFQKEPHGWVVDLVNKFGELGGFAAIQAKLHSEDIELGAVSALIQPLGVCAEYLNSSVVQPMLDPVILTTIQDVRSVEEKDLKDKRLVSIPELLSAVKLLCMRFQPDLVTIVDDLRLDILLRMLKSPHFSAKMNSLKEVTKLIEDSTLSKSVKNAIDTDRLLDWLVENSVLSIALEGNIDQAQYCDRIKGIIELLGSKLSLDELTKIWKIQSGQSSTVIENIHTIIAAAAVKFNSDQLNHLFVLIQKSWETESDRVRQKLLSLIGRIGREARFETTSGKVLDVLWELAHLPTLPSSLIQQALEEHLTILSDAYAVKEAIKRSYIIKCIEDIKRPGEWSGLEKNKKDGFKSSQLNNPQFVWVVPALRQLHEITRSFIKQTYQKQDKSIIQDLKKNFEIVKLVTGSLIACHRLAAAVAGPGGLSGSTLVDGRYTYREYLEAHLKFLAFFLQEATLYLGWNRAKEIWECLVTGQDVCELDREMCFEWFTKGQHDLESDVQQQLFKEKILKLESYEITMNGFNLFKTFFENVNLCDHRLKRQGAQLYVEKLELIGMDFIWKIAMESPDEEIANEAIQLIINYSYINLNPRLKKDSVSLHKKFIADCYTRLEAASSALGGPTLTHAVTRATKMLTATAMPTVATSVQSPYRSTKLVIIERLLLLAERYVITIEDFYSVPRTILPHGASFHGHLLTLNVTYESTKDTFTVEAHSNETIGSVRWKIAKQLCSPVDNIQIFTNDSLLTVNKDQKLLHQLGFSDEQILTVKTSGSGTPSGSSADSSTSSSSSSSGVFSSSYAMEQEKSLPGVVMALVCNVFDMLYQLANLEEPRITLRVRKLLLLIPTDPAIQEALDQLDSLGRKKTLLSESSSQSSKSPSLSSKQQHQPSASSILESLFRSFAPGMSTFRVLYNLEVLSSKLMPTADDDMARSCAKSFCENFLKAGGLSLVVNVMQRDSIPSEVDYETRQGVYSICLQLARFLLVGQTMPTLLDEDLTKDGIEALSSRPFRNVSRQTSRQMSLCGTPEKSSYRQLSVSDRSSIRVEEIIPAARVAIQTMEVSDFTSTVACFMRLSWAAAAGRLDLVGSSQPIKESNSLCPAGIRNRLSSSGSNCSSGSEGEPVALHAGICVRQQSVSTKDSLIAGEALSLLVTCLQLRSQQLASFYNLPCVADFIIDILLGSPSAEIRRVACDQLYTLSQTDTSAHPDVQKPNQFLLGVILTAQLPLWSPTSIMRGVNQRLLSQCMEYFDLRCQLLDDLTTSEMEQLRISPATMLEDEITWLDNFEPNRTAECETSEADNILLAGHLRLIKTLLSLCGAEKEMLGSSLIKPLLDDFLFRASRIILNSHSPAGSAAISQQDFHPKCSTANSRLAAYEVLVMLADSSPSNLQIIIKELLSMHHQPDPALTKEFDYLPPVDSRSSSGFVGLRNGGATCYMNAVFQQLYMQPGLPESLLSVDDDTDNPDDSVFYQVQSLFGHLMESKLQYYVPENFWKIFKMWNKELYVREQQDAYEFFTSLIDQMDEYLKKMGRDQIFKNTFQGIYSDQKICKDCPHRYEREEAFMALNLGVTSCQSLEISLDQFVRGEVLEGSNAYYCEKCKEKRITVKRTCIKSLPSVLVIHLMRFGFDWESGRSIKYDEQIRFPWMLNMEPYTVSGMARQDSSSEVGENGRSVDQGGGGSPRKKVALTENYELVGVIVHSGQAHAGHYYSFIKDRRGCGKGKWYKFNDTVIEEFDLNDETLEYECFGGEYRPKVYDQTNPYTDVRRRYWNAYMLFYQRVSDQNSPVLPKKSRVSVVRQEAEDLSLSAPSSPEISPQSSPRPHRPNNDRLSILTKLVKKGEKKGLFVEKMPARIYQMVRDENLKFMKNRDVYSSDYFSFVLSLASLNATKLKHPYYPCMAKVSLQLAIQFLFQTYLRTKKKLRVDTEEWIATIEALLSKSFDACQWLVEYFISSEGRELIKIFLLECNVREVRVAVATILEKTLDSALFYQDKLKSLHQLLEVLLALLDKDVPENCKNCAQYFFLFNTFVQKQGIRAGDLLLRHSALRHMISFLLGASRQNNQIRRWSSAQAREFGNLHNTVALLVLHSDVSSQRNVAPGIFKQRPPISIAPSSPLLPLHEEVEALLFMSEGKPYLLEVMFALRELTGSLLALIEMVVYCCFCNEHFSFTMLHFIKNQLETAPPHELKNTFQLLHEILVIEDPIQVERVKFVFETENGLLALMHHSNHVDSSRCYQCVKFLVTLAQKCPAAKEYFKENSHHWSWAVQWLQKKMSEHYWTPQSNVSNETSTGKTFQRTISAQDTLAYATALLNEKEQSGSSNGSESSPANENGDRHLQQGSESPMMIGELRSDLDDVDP
In short: as §1

[4] = biological target: T3, USP25 (UniProt Q9UHP3)
T3 sequence (whole entry): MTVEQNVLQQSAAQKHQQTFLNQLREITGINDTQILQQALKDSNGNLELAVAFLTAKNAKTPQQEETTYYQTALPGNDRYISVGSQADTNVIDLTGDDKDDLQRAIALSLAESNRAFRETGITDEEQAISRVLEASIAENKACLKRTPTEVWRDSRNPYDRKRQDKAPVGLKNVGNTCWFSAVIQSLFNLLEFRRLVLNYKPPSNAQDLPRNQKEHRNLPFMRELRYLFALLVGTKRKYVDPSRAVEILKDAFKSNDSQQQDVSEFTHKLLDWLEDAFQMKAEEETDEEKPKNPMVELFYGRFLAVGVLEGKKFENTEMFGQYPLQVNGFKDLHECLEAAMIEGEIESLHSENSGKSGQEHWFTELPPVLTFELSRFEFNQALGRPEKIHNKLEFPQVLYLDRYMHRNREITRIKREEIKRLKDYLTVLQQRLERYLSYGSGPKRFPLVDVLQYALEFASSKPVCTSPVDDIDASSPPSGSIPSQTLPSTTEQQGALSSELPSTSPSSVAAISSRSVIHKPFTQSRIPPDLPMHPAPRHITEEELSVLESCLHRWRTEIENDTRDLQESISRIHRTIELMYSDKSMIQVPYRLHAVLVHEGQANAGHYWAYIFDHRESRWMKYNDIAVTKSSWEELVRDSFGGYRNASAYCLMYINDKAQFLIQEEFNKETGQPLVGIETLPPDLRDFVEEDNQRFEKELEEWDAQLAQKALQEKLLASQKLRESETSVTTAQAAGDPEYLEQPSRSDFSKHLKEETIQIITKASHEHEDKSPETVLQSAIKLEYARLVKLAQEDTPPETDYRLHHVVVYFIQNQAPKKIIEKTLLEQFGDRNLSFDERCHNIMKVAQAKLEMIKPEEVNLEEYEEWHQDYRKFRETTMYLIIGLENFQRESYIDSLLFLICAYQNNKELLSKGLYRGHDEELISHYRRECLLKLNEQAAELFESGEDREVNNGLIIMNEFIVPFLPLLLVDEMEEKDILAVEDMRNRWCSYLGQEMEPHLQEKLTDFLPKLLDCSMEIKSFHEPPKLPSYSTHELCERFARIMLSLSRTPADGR
In short: as §1

[5] = biological target: T4, USP28 (UniProt Q96RU2)
T4 sequence (whole entry): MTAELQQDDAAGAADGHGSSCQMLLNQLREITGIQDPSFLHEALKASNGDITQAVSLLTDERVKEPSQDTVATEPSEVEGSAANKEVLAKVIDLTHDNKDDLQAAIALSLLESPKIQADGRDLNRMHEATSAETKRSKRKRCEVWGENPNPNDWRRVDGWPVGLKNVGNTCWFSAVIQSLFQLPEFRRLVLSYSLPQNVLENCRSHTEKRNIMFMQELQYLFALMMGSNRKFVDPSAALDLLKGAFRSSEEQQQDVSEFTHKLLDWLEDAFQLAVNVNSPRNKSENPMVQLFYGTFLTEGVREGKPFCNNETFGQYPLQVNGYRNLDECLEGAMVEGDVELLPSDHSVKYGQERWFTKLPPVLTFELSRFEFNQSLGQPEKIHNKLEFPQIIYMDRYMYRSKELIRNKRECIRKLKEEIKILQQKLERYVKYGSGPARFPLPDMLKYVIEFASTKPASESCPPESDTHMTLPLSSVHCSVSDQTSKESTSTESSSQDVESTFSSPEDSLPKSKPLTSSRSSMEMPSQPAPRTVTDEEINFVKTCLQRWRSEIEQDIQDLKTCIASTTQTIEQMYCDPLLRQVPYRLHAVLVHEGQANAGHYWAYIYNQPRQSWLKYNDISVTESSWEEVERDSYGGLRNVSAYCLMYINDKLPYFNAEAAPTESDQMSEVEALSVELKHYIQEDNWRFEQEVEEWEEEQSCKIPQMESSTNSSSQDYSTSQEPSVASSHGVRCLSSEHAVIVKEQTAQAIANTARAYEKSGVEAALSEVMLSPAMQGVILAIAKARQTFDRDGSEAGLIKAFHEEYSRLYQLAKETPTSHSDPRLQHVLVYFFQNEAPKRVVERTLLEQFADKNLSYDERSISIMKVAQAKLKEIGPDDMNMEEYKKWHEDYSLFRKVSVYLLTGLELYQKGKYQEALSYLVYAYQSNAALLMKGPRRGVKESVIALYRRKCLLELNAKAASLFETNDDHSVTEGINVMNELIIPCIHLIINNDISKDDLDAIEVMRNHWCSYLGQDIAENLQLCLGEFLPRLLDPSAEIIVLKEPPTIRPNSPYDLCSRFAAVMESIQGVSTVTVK
In short: as §1

Measured: log2 ratio of Biotin-Ahx-Ub-VS probe labelling

O=C(CCl)N[C@H]1CCS(=O)(=O)c2ccccc21
inactive: [1] -0.274 | [2] -0.119 | [3] -0.386 | [4] -0.264 | [5] -0.582
